What all share (set-up): scale not given: direction of the effect not stated beside the values
The target of assay [1] is Protein translocase subunit SecA (Escherichia coli (strain K12)) (UniProt P10408). Kind of assay: Assay to Identify E. coli SecA ATPase Inhibitors. The format is functional. The settings on record: 30 µM.
The target in assay [2] is T1, Ubiquitin-activating enzyme e1, putative (Leishmania donovani (strain BPK282A1)) (UniProt E9BSI1).
T1 sequence (whole entry): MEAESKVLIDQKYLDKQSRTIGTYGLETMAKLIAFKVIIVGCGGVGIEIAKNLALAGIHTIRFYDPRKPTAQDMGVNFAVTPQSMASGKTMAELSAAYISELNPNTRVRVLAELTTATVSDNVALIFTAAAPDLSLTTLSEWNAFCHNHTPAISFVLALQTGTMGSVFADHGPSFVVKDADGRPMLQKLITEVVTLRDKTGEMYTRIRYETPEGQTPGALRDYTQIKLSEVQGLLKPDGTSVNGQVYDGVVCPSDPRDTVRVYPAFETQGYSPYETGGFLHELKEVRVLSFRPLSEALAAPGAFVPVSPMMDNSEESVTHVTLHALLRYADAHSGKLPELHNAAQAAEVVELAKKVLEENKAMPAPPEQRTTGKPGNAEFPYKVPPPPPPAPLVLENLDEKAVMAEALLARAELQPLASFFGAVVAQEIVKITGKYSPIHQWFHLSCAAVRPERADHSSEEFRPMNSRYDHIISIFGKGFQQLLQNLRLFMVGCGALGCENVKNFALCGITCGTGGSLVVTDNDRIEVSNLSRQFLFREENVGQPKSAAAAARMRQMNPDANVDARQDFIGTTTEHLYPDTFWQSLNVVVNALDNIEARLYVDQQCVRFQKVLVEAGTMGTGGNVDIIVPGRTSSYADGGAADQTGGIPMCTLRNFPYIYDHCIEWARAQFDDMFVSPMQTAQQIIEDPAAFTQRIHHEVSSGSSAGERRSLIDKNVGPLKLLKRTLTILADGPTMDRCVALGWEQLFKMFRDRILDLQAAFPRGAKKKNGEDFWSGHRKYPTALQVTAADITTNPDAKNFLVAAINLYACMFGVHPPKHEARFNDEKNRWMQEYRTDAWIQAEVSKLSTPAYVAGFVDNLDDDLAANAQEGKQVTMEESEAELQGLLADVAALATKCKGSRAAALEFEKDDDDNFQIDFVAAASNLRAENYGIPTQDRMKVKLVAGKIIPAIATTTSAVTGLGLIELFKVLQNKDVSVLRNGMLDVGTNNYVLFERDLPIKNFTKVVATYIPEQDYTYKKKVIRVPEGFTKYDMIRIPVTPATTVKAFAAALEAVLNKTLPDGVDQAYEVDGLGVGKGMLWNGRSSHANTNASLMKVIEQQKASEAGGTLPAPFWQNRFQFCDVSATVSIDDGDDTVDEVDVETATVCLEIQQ
Nature of the assay: Leishmania donovani Ubiquitin Activating Enzyme (LdE1). The format is functional. The settings on record: 30 µM.

Assay [3] deals with T2, Aspartate--tRNA(Asp/Asn) ligase (Mycobacterium tuberculosis (strain ATCC 25618 / H37Rv)) (UniProt P9WFW3).
T2 sequence (whole entry): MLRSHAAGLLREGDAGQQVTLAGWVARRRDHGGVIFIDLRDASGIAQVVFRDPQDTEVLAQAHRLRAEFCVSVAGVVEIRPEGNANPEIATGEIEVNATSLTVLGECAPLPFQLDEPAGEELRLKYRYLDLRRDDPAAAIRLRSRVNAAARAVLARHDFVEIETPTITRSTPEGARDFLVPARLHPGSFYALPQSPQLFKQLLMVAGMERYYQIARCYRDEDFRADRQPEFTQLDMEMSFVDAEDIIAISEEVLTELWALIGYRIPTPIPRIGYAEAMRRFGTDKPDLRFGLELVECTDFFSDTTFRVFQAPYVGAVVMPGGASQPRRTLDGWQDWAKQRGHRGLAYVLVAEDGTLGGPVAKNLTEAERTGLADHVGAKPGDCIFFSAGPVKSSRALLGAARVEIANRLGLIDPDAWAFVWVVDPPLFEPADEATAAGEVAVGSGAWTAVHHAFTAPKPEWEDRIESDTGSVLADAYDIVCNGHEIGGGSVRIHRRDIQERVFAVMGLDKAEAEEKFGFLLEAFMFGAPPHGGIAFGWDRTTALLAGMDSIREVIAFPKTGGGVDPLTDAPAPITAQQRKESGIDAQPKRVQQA
Kind of assay: Assay for Asp RNA synthetase-1 from Mycobacterium tuberculosis. It counts as functional. The conditions noted are these: 30 µM.

The target of assay [4] is Sialic acid-binding Ig-like lectin 9 (Homo sapiens) (UniProt Q9Y336). Nature of the assay: Hs-Siglec9 ALPHAscreen SOP 20170721. The settings on record: 10 µM.
For the next assay, the system named is Trypanosoma cruzi. Kind of assay: Trypanosoma cruzi phosphomannomutase and mannose-1-phosphate guanylyltransferase assay. It counts as functional. The settings on record: 10 µM.
The target of assay [5] is T3, Arginase-2, mitochondrial (Homo sapiens) (UniProt P78540).
T3 sequence (whole entry): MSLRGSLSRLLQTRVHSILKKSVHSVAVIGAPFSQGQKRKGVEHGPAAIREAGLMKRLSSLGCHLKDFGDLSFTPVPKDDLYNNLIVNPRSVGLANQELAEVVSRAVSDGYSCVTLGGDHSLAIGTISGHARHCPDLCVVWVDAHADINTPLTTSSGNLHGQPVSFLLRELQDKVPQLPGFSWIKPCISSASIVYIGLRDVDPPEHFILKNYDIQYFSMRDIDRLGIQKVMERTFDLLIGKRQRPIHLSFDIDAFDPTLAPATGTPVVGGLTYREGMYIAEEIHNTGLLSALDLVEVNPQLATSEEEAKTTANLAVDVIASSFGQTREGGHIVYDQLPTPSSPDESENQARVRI
Kind of assay: in vitro enzyme assay to detect the production of urea directly proportional to the activity of Arginase II. Further: in the data most compounds retested in dose-response had high values. It counts as functional. The settings on record: 33.3 µM.

In assay [6] the target is T4, Proteasome subunit beta (Trypanosoma cruzi) (UniProt O96673).
T4 sequence (whole entry): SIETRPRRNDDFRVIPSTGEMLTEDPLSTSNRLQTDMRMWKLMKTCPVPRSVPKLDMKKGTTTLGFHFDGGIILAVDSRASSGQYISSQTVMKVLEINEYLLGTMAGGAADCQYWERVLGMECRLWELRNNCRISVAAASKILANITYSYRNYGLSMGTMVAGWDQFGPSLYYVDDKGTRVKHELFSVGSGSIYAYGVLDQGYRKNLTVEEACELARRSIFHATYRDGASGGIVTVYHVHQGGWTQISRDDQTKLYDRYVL
Nature of the assay: Trypanosoma cruzi proteasome chymotrypsin-like activity (TcProtChymo) assay. Further: in the data most compounds retested in dose-response had high values. It counts as functional. The settings on record: 9.37 µM.

A further assay is filed under the species Homo sapiens. Kind of assay: To identify inhibition of the IFN signalling (Jak-Stat) pathway via expression of an eGFP reporter gene under the control of an IFN-stimulated response element (ISRE) containing MxA promoter. The format is functional. The settings on record: 30 µM. On the technique in general: In a reporter assay the amount or activity of a reporter protein is the signal.

The target of assay [7] is Shiga toxin 2 (Escherichia coli O157:H7) (UniProt P09385+P09386). Kind of assay: E. coli 0.157:H7 Shiga Toxin SOP - stx2 screening assay. The format is functional. The settings on record: 30 µM.
Assay [8] deals with T5, Tyrosyl-tRNA synthetase, putative (Trypanosoma cruzi (strain CL Brener)) (UniProt Q4DSP6).
T5 sequence (whole entry): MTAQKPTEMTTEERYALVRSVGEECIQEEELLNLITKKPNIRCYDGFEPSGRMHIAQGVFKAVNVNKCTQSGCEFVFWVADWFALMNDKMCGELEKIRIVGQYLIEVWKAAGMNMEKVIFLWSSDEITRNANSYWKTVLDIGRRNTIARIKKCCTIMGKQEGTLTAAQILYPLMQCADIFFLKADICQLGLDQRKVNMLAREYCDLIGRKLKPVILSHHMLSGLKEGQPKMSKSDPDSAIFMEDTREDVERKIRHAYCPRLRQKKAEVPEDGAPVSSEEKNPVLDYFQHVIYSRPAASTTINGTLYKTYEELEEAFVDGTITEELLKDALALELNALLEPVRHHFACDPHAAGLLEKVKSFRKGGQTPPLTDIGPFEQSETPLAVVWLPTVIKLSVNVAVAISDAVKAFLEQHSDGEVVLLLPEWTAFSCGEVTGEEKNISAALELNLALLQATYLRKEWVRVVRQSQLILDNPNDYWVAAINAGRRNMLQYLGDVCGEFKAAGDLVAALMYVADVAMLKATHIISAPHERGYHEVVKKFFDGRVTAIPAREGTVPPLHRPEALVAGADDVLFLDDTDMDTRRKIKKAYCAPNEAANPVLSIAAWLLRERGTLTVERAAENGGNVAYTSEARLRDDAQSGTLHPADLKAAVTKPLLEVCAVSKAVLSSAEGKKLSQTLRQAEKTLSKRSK
Nature of the assay: Trypanosoma cruzi tyrosyl tRNA synthetase (TcYRS) _High Tyrosine SOP. Further: in the data most compounds retested in dose-response had high values. The conditions noted are these: 30 µM. It counts as functional.

The target in assay [9] is T5, Tyrosyl-tRNA synthetase, putative (Trypanosoma cruzi (strain CL Brener)). Kind of assay: Trypanosoma cruzi tyrosyl tRNA synthetase (TcYRS) SOP. The format is functional. The conditions noted are these: 30 µM.
Assay [10] deals with Chromo domain-containing protein 1 (Saccharomyces cerevisiae (strain ATCC 204508 / S288c) (Baker's yeast)) (UniProt P32657). Kind of assay: ScCHD-1 Enzyme Inhibition Assay. Further: in the data most compounds retested in dose-response had high values. The format is functional. The conditions noted are these: 30 µM.
Assay [11] deals with AMP-activated protein kinase, AMPK (Homo sapiens) (UniProt P54646+O43741+P54619+Q9UGJ0+Q9Y478+Q13131+Q9UGI9). Nature of the assay: AMP-dependent Kinase enzyme assay. An in vitro enzyme assay that detects ADP turnover that is directly proportional to AMPK activity. This uses naive AMPK that is activated during the assay with MK-8722. It counts as functional. The settings on record: 30 µM.

For some assays here: Results with a measured potency or affinity are listed apart.

Chain of Chromo domain-containing protein 1 (Saccharomyces cerevisiae (strain ATCC 204508 / S288c) (Baker's yeast)) (P32657 whole entry, the tested form may be a part): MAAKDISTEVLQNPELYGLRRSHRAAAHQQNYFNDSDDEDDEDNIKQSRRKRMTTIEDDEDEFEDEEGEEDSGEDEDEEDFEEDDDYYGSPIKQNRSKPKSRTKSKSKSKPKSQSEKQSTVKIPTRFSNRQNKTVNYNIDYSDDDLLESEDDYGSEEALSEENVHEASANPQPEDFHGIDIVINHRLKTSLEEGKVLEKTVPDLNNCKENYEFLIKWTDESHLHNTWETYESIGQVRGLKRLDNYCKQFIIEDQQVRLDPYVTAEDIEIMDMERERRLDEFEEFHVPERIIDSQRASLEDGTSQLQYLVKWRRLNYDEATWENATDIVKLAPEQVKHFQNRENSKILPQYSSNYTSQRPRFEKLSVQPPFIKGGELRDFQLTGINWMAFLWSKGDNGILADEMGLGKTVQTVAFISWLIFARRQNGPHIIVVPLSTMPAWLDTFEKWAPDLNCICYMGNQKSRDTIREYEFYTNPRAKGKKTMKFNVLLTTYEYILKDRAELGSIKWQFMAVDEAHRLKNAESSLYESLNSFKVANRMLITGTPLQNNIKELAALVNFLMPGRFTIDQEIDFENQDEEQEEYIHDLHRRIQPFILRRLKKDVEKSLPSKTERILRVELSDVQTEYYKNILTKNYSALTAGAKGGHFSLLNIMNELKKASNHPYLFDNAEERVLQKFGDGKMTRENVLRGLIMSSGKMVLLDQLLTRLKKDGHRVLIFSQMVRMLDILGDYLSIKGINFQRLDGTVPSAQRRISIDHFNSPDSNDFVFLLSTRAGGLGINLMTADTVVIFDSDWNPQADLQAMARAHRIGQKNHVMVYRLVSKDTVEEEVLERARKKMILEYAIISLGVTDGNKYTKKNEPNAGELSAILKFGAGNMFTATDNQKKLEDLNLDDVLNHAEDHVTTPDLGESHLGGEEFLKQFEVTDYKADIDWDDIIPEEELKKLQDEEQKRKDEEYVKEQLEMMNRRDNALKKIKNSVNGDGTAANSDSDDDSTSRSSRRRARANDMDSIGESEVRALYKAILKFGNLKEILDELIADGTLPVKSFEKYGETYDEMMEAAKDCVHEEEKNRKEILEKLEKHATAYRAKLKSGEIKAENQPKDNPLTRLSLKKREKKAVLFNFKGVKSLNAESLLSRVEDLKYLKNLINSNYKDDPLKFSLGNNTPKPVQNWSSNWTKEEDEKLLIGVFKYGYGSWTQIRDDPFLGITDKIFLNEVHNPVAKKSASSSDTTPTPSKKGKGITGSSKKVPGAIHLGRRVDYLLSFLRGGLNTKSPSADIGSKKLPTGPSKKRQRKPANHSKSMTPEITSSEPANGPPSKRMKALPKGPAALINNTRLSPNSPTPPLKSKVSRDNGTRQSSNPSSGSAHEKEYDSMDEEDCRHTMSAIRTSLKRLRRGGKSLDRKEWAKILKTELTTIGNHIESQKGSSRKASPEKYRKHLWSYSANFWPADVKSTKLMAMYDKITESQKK
Chain of Protein translocase subunit SecA (Escherichia coli (strain K12)) (P10408 whole entry): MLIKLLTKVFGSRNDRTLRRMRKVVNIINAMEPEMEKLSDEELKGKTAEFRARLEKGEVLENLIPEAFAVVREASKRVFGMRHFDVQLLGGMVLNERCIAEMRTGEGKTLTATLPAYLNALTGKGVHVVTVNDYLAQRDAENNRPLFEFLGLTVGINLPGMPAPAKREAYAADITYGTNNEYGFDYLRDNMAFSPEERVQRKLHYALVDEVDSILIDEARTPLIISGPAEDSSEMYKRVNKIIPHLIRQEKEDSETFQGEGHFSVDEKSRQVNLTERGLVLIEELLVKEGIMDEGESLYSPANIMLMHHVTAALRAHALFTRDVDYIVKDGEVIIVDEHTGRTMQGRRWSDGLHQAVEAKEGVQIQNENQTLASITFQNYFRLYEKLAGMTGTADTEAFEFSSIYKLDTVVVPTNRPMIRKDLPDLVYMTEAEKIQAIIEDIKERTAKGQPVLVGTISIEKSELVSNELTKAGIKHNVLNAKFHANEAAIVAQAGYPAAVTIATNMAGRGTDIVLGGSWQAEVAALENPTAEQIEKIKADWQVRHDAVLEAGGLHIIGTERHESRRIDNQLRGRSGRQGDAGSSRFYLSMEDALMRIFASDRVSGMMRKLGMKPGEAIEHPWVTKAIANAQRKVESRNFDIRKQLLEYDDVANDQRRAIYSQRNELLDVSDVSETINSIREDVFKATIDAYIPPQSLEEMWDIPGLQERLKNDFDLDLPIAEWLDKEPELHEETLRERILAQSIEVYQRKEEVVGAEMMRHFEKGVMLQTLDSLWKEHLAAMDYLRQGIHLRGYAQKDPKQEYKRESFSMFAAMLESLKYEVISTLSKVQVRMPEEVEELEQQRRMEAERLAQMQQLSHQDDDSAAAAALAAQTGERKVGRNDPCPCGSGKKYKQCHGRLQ
Chain of Sialic acid-binding Ig-like lectin 9 (Homo sapiens) (Q9Y336 whole entry): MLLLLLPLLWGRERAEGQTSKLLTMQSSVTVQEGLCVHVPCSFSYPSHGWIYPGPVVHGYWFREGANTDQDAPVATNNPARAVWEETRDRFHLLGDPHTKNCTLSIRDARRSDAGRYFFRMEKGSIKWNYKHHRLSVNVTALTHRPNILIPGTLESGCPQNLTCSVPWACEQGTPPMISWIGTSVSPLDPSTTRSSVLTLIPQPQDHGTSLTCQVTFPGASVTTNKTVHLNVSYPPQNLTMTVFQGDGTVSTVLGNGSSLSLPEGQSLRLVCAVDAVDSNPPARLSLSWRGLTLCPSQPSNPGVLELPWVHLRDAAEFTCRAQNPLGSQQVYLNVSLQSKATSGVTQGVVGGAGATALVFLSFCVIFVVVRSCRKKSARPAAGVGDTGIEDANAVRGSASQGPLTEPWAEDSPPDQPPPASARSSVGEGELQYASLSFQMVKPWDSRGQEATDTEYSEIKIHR

For the compound `Cc1noc(C)c1CN1CCCC2(CCN(C(=O)NC3CC3)C2)C1` (stereo not given), the Percent Effect in [1] was -2.63%; in assay [2] it was 22.1%; in assay [3] it was 0.865%; in [4], -1.1%; in the assay with Trypanosoma cruzi, -3.94%; in assay [5] it was 5.94%. The Percent Effect in assay [6] was 17.2%; in the assay filed under Homo sapiens, 16.8%; in assay [7], -1.92%; in assay [8], 13.5%; in [9], 15%; in assay [10] it was -10.3%.

In the case of `Cc1ccc(N2CCO[C@H]3CN(Cc4cnn(C)c4)C[C@H]32)nn1`, the Percent Effect in assay [1] is -2.13%; in assay [2], -2.7%; in [3], -2.15%; in assay [11], 0.154%; in assay [4], -4.13%; in the assay on Trypanosoma cruzi it was -6.55%. Besides, the Percent Effect is 4.78% in assay [5]; 18.4% in [6]; 0.179% in the assay listed under Homo sapiens; -2.36% in assay [7]; 6.49% in [8]; 10.3% in assay [9]. The Percent Effect in assay [10] was 2.29%.

For the compound `c1cncc(OC[C@@H]2CC[C@H]3[C@H](CCN3Cc3cccs3)O2)c1`, the Percent Effect in [1] is -2.2%; in assay [2] it was 5.33%; in [3] it was -2.1%; in [11] it was 4.9%; in assay [4], -3.46%; in the assay on Trypanosoma cruzi it was -2.56%. In addition, the Percent Effect was 2.1% in [5]; -0.969% in assay [6]; -0.872% in the assay filed under Homo sapiens; -5.68% in assay [7]; 2.13% in assay [8]; 8.97% in assay [9]. The Percent Effect in [10] is 2.16%.

Regarding `CN1CCC2(CC1)C(=O)N(CC1CC1)c1ccccc12`, the Percent Effect in assay [1] was -2.83%; in [2], 9.09%; in assay [3] it was -2.3%; in assay [4], -0.296%; in the assay with Trypanosoma cruzi, -1.69%; in assay [5], 3.65%. The Percent Effect in assay [6] was 1.12%; in the assay listed under Homo sapiens, 2.83%; in assay [7], 4.66%; in assay [8], -0.966%; in [9] it was 0%; in assay [10] it was -9.03%.

(Values after ChEMBL document CHEMBL3988442, “University of Dundee, Small-Polar-MMV Screening Library” (2021).)
